Most compounds without a hit are left out; they make up all but 12% or so of the library.
Sm TGR block – inhibitors of Schistosoma mansoni thioredoxin glutathione reductase. Q962Y6. purified TGR, DTNB reduction, TNB absorbance 405 nm. Potency, µM (top dose mostly 114 µM), actives largely listed as inhibitors. 360,000 tested, 3% active; note: nearly all actives have a fitted effect of over 60% in size
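Kinetic colorimetric format: TGR-catalysed, NADPH-driven DTNB reduction monitored via TNB absorbance. Enzyme dispensed at 20 nM; compound exposure 15 min at room temperature before reaction start.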
Pf growth 96h – P. falciparum growth inhibition at 96 hour, primary screen for plastid delayed-death inhibitors; Potency, µM (doses to about 28.7 µM), actives largely listed as inhibitors; AID 504834; 320,000 tested, 6.9% active; P. falciparum luciferase reporter growth, 96 h
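96 h incubation, 37 C, 5% CO2, of luciferase-reporter P. falciparum-infected RBCs (2% hematocrit, 0.05% parasitemia final) with test compounds; endpoint luminescence.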
Pf growth 48h – P. falciparum growth inhibition at 48 hours (one generation). P. falciparum luciferase growth in erythrocytes, 48 h. Potency, µM (highest dose often 28.7 µM), usual class: inhibitors. 310,000 tested, 5.9% active. AID 504832
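Luciferase-expressing parasites in RBCs, 2% Hct / 0.1% parasitemia final; RPMI 1640 + 0.5% Albumax; 37 C, 5% CO2, one generation; luminescence read-out, lower signal = inhibition.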
SARS PLpro yeast – inhibitors of SARS-CoV papain-like protease in yeast. S. cerevisiae expressing SARS-CoV PLpro, growth rescue. Potency, µM (top dose mostly 32.9 µM), hits mostly activators. 330,000 tested, 0.19% active. AID 485353; calls by dose curve; note: nearly all actives have a fitted effect of over 55% in size
Each line names hits and unclear results; the compound was inactive in the other large screens. Unless noted, calls come from the whole dose curve; as a rule, active = well fitted curve in the direction sought with a large enough effect; inconclusive = small, poorly fitted or top-dose-only effect, or another doubt; inactive = no such curve, though single readings can be large; an effect the other way counts as inactive or inconclusive.

CCOc1ccc(CN2CCN(C3CCSCC3)CC2CCO)cc1 (stereo not drawn)	Sm TGR block inconclusive, Pf growth 96h inconclusive
Cc1cccc(NC(=O)CSCc2cc(=O)n3nc(C4CC4)sc3n2)c1	Pf growth 96h inconclusive
CCOc1ccc(S(=O)(=O)NCc2ccc3c(c2)OCO3)cc1NC(C)=O	none
COc1cc(NS(=O)(=O)c2ccc3c(c2)CCN3S(C)(=O)=O)cc(OC)c1	none (no result: Pf growth 96h, Pf growth 48h, SARS PLpro yeast)
CCC(C)(C)NC(=O)C(c1ccncc1)N(Cc1cccs1)C(=O)Cn1nnc2ccccc21 (stereo not drawn)	Pf growth 96h 11.7µM, Pf growth 48h inconclusive
Cc1cccc(C)c1Nc1nn2c(=O)c3cc4c(cc3nc2s1)OCO4	none (no result: Pf growth 96h, Pf growth 48h, SARS PLpro yeast)
CCOC(=O)N1CCC(c2nc3ccccc3[nH]2)CC1	Pf growth 96h 9.28µM (no result: Pf growth 48h)
CC(C)CCn1c(=O)c2sccc2n2c(CCCC(=O)NCCc3ccccc3)nnc12	none (no result: Pf growth 96h, Pf growth 48h, SARS PLpro yeast)
O=C(c1ccc(Cl)cc1)N1CCC(C(=O)N2CCCc3ccccc32)CC1	Pf growth 96h inconclusive
CCCCSc1nc2sc3c(c2c(=O)n1-c1ccccc1)CCN(C)C3	Pf growth 96h 4.15µM, Pf growth 48h 5.22µM
COc1cc(NC(=O)c2cccnc2)ccc1-c1cc2ccccc2oc1=O	none
COC(=O)c1ccc(OCC(O)CN(CC(C)C)CC(C)C)cc1 (stereo not drawn)	Pf growth 96h inconclusive, Pf growth 48h 13µM
Cc1ccc(S(=O)(=O)c2nc(-c3ccccc3)oc2NCCN2CCOCC2)cc1	Sm TGR block 45µM (no result: Pf growth 96h)
NNC(=O)c1oc2nc(-c3cccs3)cc(-c3ccco3)c2c1N	Pf growth 96h inconclusive, Pf growth 48h inconclusive
COc1ccc(CCCNC(=O)C2CCC(=O)N(CCc3cccc(F)c3)C2)cc1 (stereo not drawn)	Pf growth 96h 4.1µM
COC(=O)C1CCN(C(=O)C2CCC(=O)N(CCc3cccc(F)c3)C2)CC1 (stereo not drawn)	Pf growth 96h inconclusive, SARS PLpro yeast inconclusive
Cc1ccc(C(C(=O)NC2CCCCC2)N(C(=O)Cc2c[nH]c3ccccc23)c2ccccc2)o1 (stereo not drawn)	Pf growth 96h inconclusive, Pf growth 48h 9.28µM
CC(=O)N/N=C(\C)C1COc2ccccc2O1 (stereo not drawn)	none
Cc1ccn2c(Nc3ccc4c(c3)OCO4)c(-c3ccc(C)o3)nc2c1	none (no result: Pf growth 96h, Pf growth 48h, SARS PLpro yeast)
Oc1ccc(C[C@@H]2CNCCN2CC2(c3ccccc3)CC2)cc1	Pf growth 96h inconclusive, Pf growth 48h inconclusive
C=CCNC(=S)N/N=C/c1ccc(-c2cc(Cl)ccc2Cl)o1	Pf growth 48h inconclusive (no result: SARS PLpro yeast)
COc1ccc(N=C2SCC(c3ccccc3)=NN2C)cc1	Pf growth 48h 2.6µM
CCOc1ccccc1CNC(c1ccccc1)c1ccccc1	Pf growth 96h inconclusive
Cc1ccc(-n2c(C)cc(C(=O)C(=O)Nc3ccccc3)c2C)c(C)c1	none (no result: Pf growth 96h, Pf growth 48h, SARS PLpro yeast)
CC1(C)Cc2nc(-c3ccccc3)nc(SCC(=O)N3CCOCC3)c2CO1	Pf growth 96h inconclusive
Cc1ccc(CNC(=O)CN2CCN(Cc3ccc(C)cc3)C2=O)cc1	Pf growth 96h 2.94µM (no result: Pf growth 48h)
FC(F)(F)c1cccc(NC(=S)N2CCN(c3cccc(C(F)(F)F)c3)CC2)c1	Pf growth 96h 5.86µM
COc1ccc(C(=O)/C=C/C(=O)N(CC(=O)NC2CCCCC2)Cc2ccccc2OC)c(O)c1	Sm TGR block 1µM, Pf growth 96h inconclusive, Pf growth 48h 9.3µM
CCN1C(=NCCN2CCOCC2)N[C@@H](CCc2ccccc2)C(C(=O)OC)=C1C	Pf growth 48h inconclusive, SARS PLpro yeast inconclusive
C#CCOCCOCCOCCNc1nc(N2CCN(C(=O)CCCCCCCCCCNC(=O)[C@H]([C@@H](C)CC)n3cc(CCCCCN)nn3)CC2)nc(N2CCN(C(=O)CCCCCCCCCCNC(=O)[C@H](CCCCN)n3cc(CCCC(=O)O)nn3)CC2)n1	Pf growth 96h inconclusive, Pf growth 48h 12µM
COc1ccc(OCC(=O)Nc2cc(NC(=O)c3ccco3)ccc2OC)cc1	Pf growth 96h 8.3µM, Pf growth 48h inconclusive
CCC(=NCc1ccco1)c1c(O)n(C)c(=O)n(C)c1=O	Sm TGR block 25µM
CCOC(=O)C1=C(COC(=O)/C=C/c2ccc(OC)cc2)NC(=O)NC1C (stereo not drawn)	Pf growth 48h inconclusive
O=C(NCc1ccco1)c1cnn2c(C(F)(F)F)cc(-c3cccs3)nc12	Sm TGR block inconclusive, Pf growth 96h 9.28µM, Pf growth 48h inconclusive
CN(C)c1ccc(/C=C/c2cc[n+]([O-])cc2)cc1	Pf growth 96h 2.1µM
CCOc1ccc(NC(=O)CN(c2ccc(OC)cc2)S(=O)(=O)c2cccs2)cc1	none
Fc1ccc(CN2CCCCCCC2)cc1	none (no result: Pf growth 48h)
Cc1cc(N2CCC(C(=O)Nc3ccc(Cl)cc3)CC2)n2nc(C)c(-c3ccc(Cl)cc3)c2n1	none (no result: Pf growth 96h, Pf growth 48h, SARS PLpro yeast)
CN(Cc1ccccc1)C(=O)c1ccc(NC(=O)Cc2cccc(NC(=O)C3CCCN(C(=O)C4CCC4)C3)c2)cc1 (stereo not drawn)	Pf growth 96h inconclusive, Pf growth 48h 9.28µM
COC(=O)C1=C(C(=O)OC)C(c2cc(Cl)ccc2O)c2sc(=O)[nH]c2S1 (stereo not drawn)	Sm TGR block 39.8µM
N#CCSc1nc2ccccc2c(=O)n1CCCC(=O)NCc1ccco1	none
Cc1cccc(-c2nc3c(c(SCC(=O)N4CCOCC4)n2)COC(C)(C)C3)c1	Pf growth 96h 12µM, Pf growth 48h inconclusive
Cc1cc(C(=O)COC(=O)C23CC4CC(CC(O)(C4)C2)C3)c(C)n1C	none (no result: Sm TGR block, Pf growth 96h, Pf growth 48h)
CCOC(=O)c1c(N2CCCCC2)c2ccccc2[nH]c1=O	none (no result: Pf growth 96h)
CCOC(=O)c1c(NC(=O)C(F)(OC)C(F)(F)F)sc(C(=O)N2CCCCC2)c1C (stereo not drawn)	Pf growth 48h 12µM
CC(=O)Nc1ccc(S(=O)(=O)NCC2CCC(C(=O)NCCc3ccc(C)cc3)CC2)cc1 (stereo not drawn)	none (no result: Pf growth 96h, Pf growth 48h, SARS PLpro yeast)
Cc1ccc(C(=O)c2cn(Cc3cccc(F)c3)c3nc(C)ccc3c2=O)cc1	none (no result: Pf growth 96h, Pf growth 48h, SARS PLpro yeast)
O=C(NC(=S)NC1CCCCC1)c1ccc(F)cc1	Sm TGR block 28.2µM
COC(=O)c1cccc(N(C(=O)c2ccco2)C(C(=O)NC2CCCC2)c2ccc(N3CCOCC3)cc2)c1 (stereo not drawn)	Pf growth 48h 10µM
O=C(CC(=O)N/N=C/c1c(F)cccc1Cl)NCCc1ccccc1	Pf growth 96h inconclusive
COc1ccc(CNC(=O)Cn2c(=O)n3nc(-c4cccc(F)c4)nc3c3ccccc32)cc1OC	none (no result: Pf growth 96h, Pf growth 48h, SARS PLpro yeast)
O=C(Nc1ccc(-c2csc(Nc3cccc(C(F)(F)F)c3)n2)cc1)c1cc([N+](=O)[O-])cc(C(F)(F)F)c1	Pf growth 96h 0.465µM, Pf growth 48h 0.828µM
COc1ccc(-c2c3c(=O)n(C)c(=O)n(C)c3cn2-c2ccccc2O)cc1	Pf growth 96h inconclusive, Pf growth 48h inconclusive
CCOc1ccccc1N(C)S(=O)(=O)c1ccc2c(c1)CC(C)N2C(=O)C1CC1 (stereo not drawn)	Pf growth 96h inconclusive, Pf growth 48h inconclusive
O=C(O)CN1CCN(Cc2ccc(F)cc2Cl)C1=O	Sm TGR block 8.91µM, Pf growth 96h 8.28µM, Pf growth 48h inconclusive

Source: PubChem BioAssay
